Hits are enriched below; roughly 7.3% of the tested compounds scored in any of these assays.
FMDV antiviral = High Throughput Screening for Foot and Mouth Disease Virus Antivirals; FMDV antiviral cell-based qHTS; Potency, µM (top dose mostly 57.9 µM), actives largely listed as inhibitors; 410,000 compounds, 1.2% hits; calls by dose curve; tested in HEK293T cells; also: read-out not given here; nearly all actives have a fitted effect of over 45% in size
AmpC inh detg = qHTS Inhibitors of AmpC Beta-Lactamase (assay with detergent); 370,000 compounds, 0.041% hits; AID 485294, 2010; AmpC hydrolysis of nitrocefin, absorbance 480 nm, 0.01% Triton; Potency, µM (titrated, usually from 114 µM), most hits filed as inhibitors; also: nearly all actives have a fitted effect of over 25% in size
Target sequence (P00811 whole entry, looked up): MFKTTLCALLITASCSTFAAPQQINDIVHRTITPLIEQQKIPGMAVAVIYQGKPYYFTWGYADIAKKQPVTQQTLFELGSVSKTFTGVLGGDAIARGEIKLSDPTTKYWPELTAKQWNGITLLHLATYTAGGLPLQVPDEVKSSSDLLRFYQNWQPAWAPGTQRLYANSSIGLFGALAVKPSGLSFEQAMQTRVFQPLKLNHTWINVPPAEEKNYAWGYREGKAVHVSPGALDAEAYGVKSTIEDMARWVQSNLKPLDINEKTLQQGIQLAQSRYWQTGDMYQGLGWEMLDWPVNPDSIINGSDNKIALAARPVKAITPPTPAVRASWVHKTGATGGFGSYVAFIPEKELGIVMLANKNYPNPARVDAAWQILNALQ
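20 mM phosphate pH 7.0 + 0.01% (detergent screen) or 0.0001% Triton X-100; 5.3 nM AmpC reagent; cpd preinc 15 min RT; nitrocefin (800 uM stock) to start; A480 q20 s × 4 min; Activity was normalised to no-enzyme and no-compound control wells.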
HCMV inh = qHTS Assay for inhibitors of the human cytomegalovirus (HCMV); HFF cells, HCMV-luciferase reporter, 72 h; hits give low values; 410,000 compounds, 4.5% hits; activity change, negative = inhibition, % at 57.5 µM; in the data active = activity change below about -60%; inconclusive = no clear call, values can overlap the other calls; inactive = above about -39%
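After 16 h attachment at 37C, HFF cells received test compound and HCMV-luciferase (1 PFU/cell); reporter luminescence read 72 h later, data normalized against buffer-only and known inhibitor Salinomycin.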
AmpC no deterg = qHTS Inhibitors of AmpC Beta-Lactamase (assay without detergent). AmpC nitrocefin hydrolysis, absorbance 480 nm, 0.0001% Triton. Potency, µM (series often up to 57.1 µM), most hits filed as inhibitors. 330,000 compounds, 0.52% hits. P00811; also: nearly all actives have a fitted effect of over 20% in size
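20 mM phosphate pH 7.0 + 0.01% (detergent screen) or 0.0001% Triton X-100; 5.3 nM AmpC reagent; cpd preinc 15 min RT; nitrocefin (800 uM stock) to start; A480 q20 s × 4 min; Activity was normalised to no-enzyme and no-compound control wells.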
HCV inhibitor = qHTS Assay for Inhibitors of Hepatitis C Virus (HCV). Huh7.5.1 HCVcc-Cre infection, luciferase reporter, 44 h. Potency, µM (doses to about 41.8 µM), actives largely listed as inhibitors. 340,000 compounds, 3.4% hits
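Infectious HCVcc-Cre (~0.5 moi) was added to cells just after compound, with cells seeded 4 h earlier at 1,000 per well. Luciferase activity after 44 h culture reported infection; substrate was incubated 15 min at room temperature before reading.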
A number is an active result. Unless noted, calls follow the shape of the dose curve; as a rule, active = well fitted curve in the direction sought with a large enough effect; inconclusive = small, poorly fitted or top-dose-only effect, or another doubt; inactive = no such curve, though single readings can be large; an effect the other way counts as inactive or inconclusive.

`COc1ccc(-n2c(/C=C/c3ccc(O)c(OC)c3)nc3ccccc3c2=O)cc1` gave FMDV antiviral inactive, AmpC inh detg inactive, HCMV inh -99.1, AmpC no deterg inactive and HCV inhibitor 11.2µM.
`CNS(=O)(=O)c1cccc(C(=O)OCC(=O)c2c(N)n(C)c(=O)n(C)c2=O)c1` gave FMDV antiviral inactive, AmpC inh detg inactive, HCMV inh inactive, AmpC no deterg inactive and HCV inhibitor inconclusive.
`COc1ccc(C(=O)c2nccc3cc(OC)c(OC)cc23)cc1OC` gave FMDV antiviral inactive, AmpC inh detg inactive, AmpC no deterg inactive and HCV inhibitor inconclusive.
`N#C/C(=C(/O)COC(=O)COc1cccc(Br)c1)c1nc2ccccc2[nH]1` gave FMDV antiviral inactive, AmpC inh detg inactive, HCMV inh -78.4, AmpC no deterg inactive and HCV inhibitor inactive.
Screening O=C(NCc1ccc(Cl)cc1)c1cccc(S(=O)(=O)N2CCCC2)c1 returned FMDV antiviral inactive, AmpC inh detg inactive, HCMV inh inactive, AmpC no deterg inactive and HCV inhibitor inactive.
`Cc1cccc(N2CCN(C(=O)C3CCN(C(=O)c4cc5sccc5n4C)CC3)CC2)c1C` gave FMDV antiviral inconclusive, AmpC inh detg inactive and HCMV inh inactive.
Screening COC(=O)c1cccc(-c2cc(Cl)c3c(c2)CC(CNC(=O)c2cccnc2)O3)c1 (stereo not drawn) returned FMDV antiviral inactive.
Screening CN1CCCNc2nc3ccccc3nc21 returned FMDV antiviral inactive, AmpC inh detg inactive, HCMV inh inactive, AmpC no deterg inactive and HCV inhibitor inactive.
CC(=O)N1c2ccc(S(=O)(=O)N3CCC(C(=O)Nc4cccc(C)n4)CC3)cc2CC1C (stereo not drawn) was read as FMDV antiviral inactive, AmpC inh detg inactive, HCMV inh -86.7, AmpC no deterg inactive and HCV inhibitor 1.26µM.
COc1ccc(NC(=O)CCNS(=O)(=O)c2ccc3c(c2)CCN3C(=O)C2CC2)cc1Cl was read as FMDV antiviral inactive, AmpC inh detg inactive and HCMV inh inactive.
Screening CC(C)C(=O)N1CCN(c2ccc(NC(=O)c3ccc([N+](=O)[O-])o3)cc2Cl)CC1 returned FMDV antiviral 25.1µM, AmpC inh detg inactive, HCMV inh -99.9, AmpC no deterg inactive and HCV inhibitor 10µM.
For COc1ccc(-n2c(=O)c(CCC(=O)N3CCN(c4ccccc4O)CC3)nc3ccccc32)cc1 the results were FMDV antiviral inconclusive, AmpC inh detg inconclusive, HCMV inh inconclusive, AmpC no deterg inactive and HCV inhibitor inactive.
Screening O=C(NCCc1ccccc1)c1cccc(S(=O)(=O)N2CCCCC2)c1 returned FMDV antiviral inactive, AmpC inh detg inactive, HCMV inh inactive, AmpC no deterg inactive and HCV inhibitor inactive.
For CCOc1ccc(N(CC(=O)OC)S(=O)(=O)c2ccc(OC)c(OC)c2)cc1 the results were FMDV antiviral inactive, AmpC inh detg inactive, HCMV inh inactive, AmpC no deterg inactive and HCV inhibitor inactive.
CCc1nn(C(C)C(=O)NCCN2CCN(c3cccc(C)c3C)CC2)c(=O)c2cc3occc3n12 (stereo not drawn) was read as FMDV antiviral 28.2µM, AmpC inh detg inactive, HCMV inh inactive, AmpC no deterg inactive and HCV inhibitor 1.78µM.
`Cc1ccc(NC(=O)CNCc2ccccc2)c(Br)c1` gave FMDV antiviral inactive, AmpC inh detg inactive, HCMV inh inactive, AmpC no deterg inactive and HCV inhibitor inactive.
C[C@@H](NC(=O)CN(c1ccccc1)S(=O)(=O)N(C)C)c1ccccc1 was read as FMDV antiviral inactive, AmpC inh detg inactive and HCMV inh -105.
CC(=O)Nc1cccc(OCCCNC(=O)c2cccc3ccccc23)c1 was read as FMDV antiviral inactive, AmpC inh detg inactive, HCMV inh inactive, AmpC no deterg inactive and HCV inhibitor inactive.
O=C(Nc1ccc(S(=O)(=O)N2CCOCC2)cc1)c1ccc(CN2CCc3ccccc3C2)cc1 was read as FMDV antiviral inconclusive, AmpC inh detg inactive, AmpC no deterg inactive and HCV inhibitor inconclusive.
Screening Cc1ccccc1CS(=O)(=O)CCC(=O)NCc1ccc(F)cc1Cl returned FMDV antiviral inactive, AmpC inh detg inactive, HCMV inh inactive, AmpC no deterg inactive and HCV inhibitor inactive.
For N=c1n(CCN2CCCCC2)c2ccccc2n1CC(O)c1ccc(Cl)c(Cl)c1 (stereo not drawn) the results were AmpC inh detg inactive, HCMV inh -97.2, AmpC no deterg inactive and HCV inhibitor 12.6µM.
Screening Cc1cccc(Cn2c(SCc3ccc(C(=O)NC4CCCCC4)cc3)nc3cccnc32)c1 returned FMDV antiviral inconclusive, AmpC inh detg inactive and HCMV inh -83.5.
Screening CC(=O)N1c2ccc(S(=O)(=O)N3CCC(C(=O)Nc4ccccn4)CC3)cc2CC1C (stereo not drawn) returned FMDV antiviral inactive, AmpC inh detg inactive, HCMV inh inconclusive, AmpC no deterg inactive and HCV inhibitor inconclusive.
CN1OC(C)(CC(=O)Nc2ccccc2)N=C1c1ccc(Br)cc1 (stereo not drawn) was read as HCMV inh inactive.
Screening COC(=O)C1=C(\O)CCCC/C=C\1C(=O)O returned FMDV antiviral inactive, HCMV inh inactive and HCV inhibitor inactive.
`CNCCCOc1ccc2c(c1)CCC2` gave FMDV antiviral inactive, AmpC inh detg inactive, HCMV inh inactive, AmpC no deterg inactive and HCV inhibitor inactive.
`CS(=O)(=O)N(CC(=O)Nc1ccc2c(c1)OCO2)Cc1ccc(Cl)cc1` gave FMDV antiviral inactive, AmpC inh detg inactive, HCMV inh inactive, AmpC no deterg 0.28µM and HCV inhibitor inactive.
`CCC(=O)c1cc2c(cc1NC(=O)c1ccccc1F)OCCO2` gave FMDV antiviral inactive, AmpC inh detg inactive and HCMV inh inactive.
For O=C1NCCN1CCNc1nc(NCC2CC2)nc2cc(-c3ccccc3)sc12 the results were FMDV antiviral inactive and HCMV inh inactive.
Cc1nc2c(C(=O)NCc3ccco3)cnn2c(C)c1Cc1ccc(F)cc1Cl was read as FMDV antiviral inconclusive, AmpC inh detg inactive, HCMV inh inactive, AmpC no deterg inactive and HCV inhibitor 12.6µM.
COc1ccc(S(=O)(=O)N(CC(=O)NC(C)c2ccccc2)c2ccc(C)cc2)cc1OC (stereo not drawn) was read as FMDV antiviral inconclusive, AmpC inh detg inactive and HCMV inh -88.
COc1ccc(CNC(=O)CN(c2ccc(C(C)=O)cc2)S(=O)(=O)c2ccc(C)cc2)cc1OC was read as FMDV antiviral inactive, HCMV inh inactive, AmpC no deterg inactive and HCV inhibitor inactive.
`Cc1cccc(Cn2c(SCc3ccc(C(=O)N4CCCCCC4)cc3)nc3ccncc32)c1` gave FMDV antiviral inactive, AmpC inh detg inactive and HCMV inh -90.2.

Source: PubChem BioAssay (National Center for Advancing Translational Sciences (NCATS))
